# Active and inactive are the calls of the source. The calls were made as follows: active = hit-call score of the fitted dose curve at least 0.9, where 1 is the maximum; inactive = score below 0.9.
# How the values were obtained:
# Settings in all cases: mRNA level, 48 h; actives raise or lower the signal
# [1] = read-out: Glutathione S-transferase M3 (GSTM3), GSTM3 (gene 2947); assay: LTEA_HepaRG_GSTM3: Life Technologies and Expression Analysis (LTEA) Assay for Glutathione S-transferase M3 (GSTM3) using HepaRG (AID 2283501)
# Procedure, shortened: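 GSTM3 transcript levels came from Fluidigm TaqMan qRT-PCR normalized to three housekeeping genes, fitted in both directions against DMSO. HepaRG cultures received chemicals for 48 h in serum-free induction medium (0.5% DMSO), 8 half-log concentrations up to 100 uM, duplicate.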
# [2] = read-out: Heat shock 70 kDa protein 1 (HSPA1A), gene 3303; assay: LTEA_HepaRG_HSPA1A: Life Technologies and Expression Analysis (LTEA) Assay for Heat shock 70 kDa protein 1 (HSPA1A) using HepaRG (AID 2283502)
# Procedure, shortened: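 HSPA1A induction in human HepaRG liver cells is measured after 48 h of chemical treatment (100 uM maximum, 0.5% DMSO vehicle). Expression comes from qRT-PCR normalized to endogenous controls.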
# [3] = read-out: Hypoxia-inducible factor 1-alpha (Homo sapiens) (UniProt Q16665); assay: LTEA_HepaRG_HIF1A: Life Technologies and Expression Analysis (LTEA) Assay for Hypoxia-inducible factor 1 (HIF1A) Trancription factor using HepaRG (AID 2283503)
# Procedure, shortened: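 HepaRG, 48 h exposure, 8-pt half-log series from 100 uM, 0.5% DMSO vehicle, duplicates. Readout: HIF1A transcript by qRT-PCR (Fluidigm array), housekeeping-normalised. Bidirectional curve fit vs DMSO baseline.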
# [4] = read-out: 3-Hydroxy-3-Methylglutaryl-CoA Synthase 2 (HMGCS2), HMGCS2 (gene 3158); assay: LTEA_HepaRG_HMGCS2: Life Technologies and Expression Analysis (LTEA) Assay for 3-Hydroxy-3-Methylglutaryl-CoA Synthase 2 (HMGCS2) using HepaRG (AID 2283504)
# Procedure, shortened: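 Readout is HMGCS2 transcript by qRT-PCR, housekeeping-normalised (ACTB/GAPDH/POLR2A) and fitted bidirectionally against 0.5% DMSO. Differentiated HepaRG cells received chemicals 48 h, duplicate wells, eight half-log concentrations topping at 100 uM.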
# HGF (gene 3082) = assay: LTEA_HepaRG_HGF: Life Technologies and Expression Analysis (LTEA) Assay for Hepatocyte Growth Facto (HGF) using HepaRG (AID 2283505)
# Procedure, shortened: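 HGF transcript was quantified by TaqMan qRT-PCR against three housekeeping genes after 48 h treatment of HepaRG cells. Exposure ran in duplicate over eight half-log steps topping at 100 uM in 0.5% DMSO vehicle.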
# [5] = read-out: Insulin Like Growth Factor 1 (IGF1), IGF1 (gene 3479); assay: LTEA_HepaRG_IGF1: Life Technologies and Expression Analysis (LTEA) Assay for Insulin Like Growth Factor 1 (IGF1) using HepaRG (AID 2283506)
# Procedure, shortened: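 Using human HepaRG liver cells, IGF1 transcript induction or suppression is measured 48 h after dosing across eight concentrations capped at 100 uM. Values derive from bidirectional concentration-response fitting with DMSO as baseline.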
# [6] = read-out: Intercellular Adhesion Molecule 1 (ICAM1), ICAM1 (gene 3383); assay: LTEA_HepaRG_ICAM1: Life Technologies and Expression Analysis (LTEA) Assay for Intercellular Adhesion Molecule 1 (ICAM1) using HepaRG (AID 2283507)
# Procedure, shortened: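 ICAM1 transcript levels measured by qRT-PCR, normalized to three housekeeping genes (ACTB, GAPDH, POLR2A), after 48 h chemical exposure of HepaRG cells. Duplicate eight-point half-log series from 100 uM in 0.5% DMSO; gain or loss fitted against vehicle.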
# [7] = read-out: Insulin-like growth factor-binding protein 1 (IGFBP1), IGFBP1 (gene 3484); assay: LTEA_HepaRG_IGFBP1: Life Technologies and Expression Analysis (LTEA) Assay for Insulin-like growth factor-binding protein 1 (IGFBP1) using HepaRG (AID 2283508)
# Procedure, shortened: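 Read-out is qRT-PCR transcript level normalized to three housekeeping genes, fitted in both directions against 0.5% DMSO. Differentiated HepaRG cells received eight half-log concentrations (top 100 uM) in duplicate for 48 h in serum-free induction medium.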
# [8] = read-out: Interleukin 6 (IL6), IL6 (gene 3569); assay: LTEA_HepaRG_IL6: Life Technologies and Expression Analysis (LTEA) Assay for Interleukin 6 (IL6) using HepaRG (AID 2283509)
# Procedure, shortened: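 Differentiated human HepaRG cells, plated 48 h then switched to serum-free induction medium, were exposed in duplicate for 48 h to eight half-log concentrations up to 100 uM in 0.5% DMSO. IL6 mRNA measured by qRT-PCR, normalized to ACTB/GAPDH/POLR2A.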
# [9] = read-out: Interleukin 6 Receptor (IL6R), IL6R (gene 3570); assay: LTEA_HepaRG_IL6R: Life Technologies and Expression Analysis (LTEA) Assay for Interleukin 6 Receptor (IL6R) using HepaRG (AID 2283510)
# Procedure, shortened: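 Concentration-response in human liver HepaRG cells: eight concentrations from 100 uM downward by half-logs, 48 h exposure, 0.5% DMSO vehicle. IL6R mRNA change measured by qRT-PCR and fitted in both directions relative to vehicle.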
# Hypoxia-inducible factor 1-alpha (Homo sapiens), sequence (Q16665 whole entry, looked up): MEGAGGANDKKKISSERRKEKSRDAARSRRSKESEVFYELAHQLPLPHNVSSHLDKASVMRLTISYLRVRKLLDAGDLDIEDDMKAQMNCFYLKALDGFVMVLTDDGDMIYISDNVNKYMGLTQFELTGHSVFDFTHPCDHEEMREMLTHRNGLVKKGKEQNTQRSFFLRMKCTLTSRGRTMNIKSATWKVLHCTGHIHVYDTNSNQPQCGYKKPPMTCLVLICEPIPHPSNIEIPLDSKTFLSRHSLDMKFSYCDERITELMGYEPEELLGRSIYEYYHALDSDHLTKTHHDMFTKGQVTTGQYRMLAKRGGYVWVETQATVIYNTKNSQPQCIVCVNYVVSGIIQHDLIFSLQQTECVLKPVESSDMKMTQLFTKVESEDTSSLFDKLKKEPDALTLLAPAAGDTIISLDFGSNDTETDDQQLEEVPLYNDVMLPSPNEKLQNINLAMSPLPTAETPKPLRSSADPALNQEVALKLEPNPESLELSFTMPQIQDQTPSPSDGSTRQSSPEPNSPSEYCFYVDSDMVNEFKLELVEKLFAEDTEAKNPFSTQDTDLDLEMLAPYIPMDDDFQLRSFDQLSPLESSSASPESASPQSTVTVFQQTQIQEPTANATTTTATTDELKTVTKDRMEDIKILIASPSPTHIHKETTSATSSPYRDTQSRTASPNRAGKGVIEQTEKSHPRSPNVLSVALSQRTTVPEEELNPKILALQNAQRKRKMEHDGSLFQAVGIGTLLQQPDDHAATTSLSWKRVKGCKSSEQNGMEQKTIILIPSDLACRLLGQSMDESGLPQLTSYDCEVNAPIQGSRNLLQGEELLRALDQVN
SMILES,outcome [1],outcome [2],outcome [3],AC50 [4],outcome (HGF (gene 3082)),outcome [5],AC50 [6],AC50 [7],AC50 [8],outcome [9],outcome [4],outcome [6],outcome [7],outcome [8],AC50 [5],AC50 [1],AC50 [2],AC50 (HGF (gene 3082)),AC50 [9]
CCc1cc(C2=C(C(=O)O)N(c3ccccc3C(F)(F)F)S(=O)(=O)c3ccccc32)cc2c1OCO2,inactive,inactive,inactive,81.4 µM (active),inactive,inactive,50 µM (active),75.4 µM (active),78.5 µM (active),inactive,–,–,–,–,–,–,–,–,–
CC(C)COC(=O)CCCCC(=O)OCC(C)C,inactive,inactive,inactive,–,inactive,inactive,–,–,–,inactive,inactive,inactive,inactive,inactive,–,–,–,–,–
CO[C@@H]1COCC[C@@H]1N[C@@H]1CC[C@@](C(=O)N2CCc3ncc(C(F)(F)F)cc3C2)(C(C)C)C1,inactive,inactive,inactive,–,inactive,inactive,–,–,–,inactive,inactive,inactive,inactive,inactive,–,–,–,–,–
CC(C)(O)c1ccc(CNC(=O)c2cccnc2Oc2ccc(F)cc2)cc1,inactive,inactive,inactive,–,inactive,–,–,–,–,inactive,inactive,inactive,inactive,inactive,50 µM (active),–,–,–,–
Cc1ccc(-c2cc(C(F)(F)F)nn2-c2ccc(S(N)(=O)=O)cc2)cc1,inactive,inactive,inactive,73.7 µM (active),inactive,–,50 µM (active),–,81.4 µM (active),inactive,–,–,inactive,–,81.3 µM (active),–,–,–,–
CC(COCC(C)OC(=O)c1ccccc1)OC(=O)c1ccccc1 (stereo not given),inactive,inactive,inactive,–,inactive,inactive,–,–,–,inactive,inactive,inactive,inactive,inactive,–,–,–,–,–
CC(=O)OC1CC(C)OC(C)O1 (stereo not given),inactive,inactive,inactive,–,inactive,inactive,–,–,–,inactive,inactive,inactive,inactive,inactive,–,–,–,–,–
NC=O,inactive,inactive,inactive,–,inactive,inactive,–,–,–,inactive,inactive,inactive,inactive,inactive,–,–,–,–,–
CCCCC(CC)COC(=O)CCCCCCCC(=O)OCC(CC)CCCC (stereo not given),inactive,inactive,inactive,–,inactive,inactive,–,–,–,inactive,inactive,inactive,inactive,inactive,–,–,–,–,–
Cc1cc(Cc2ccc(N)c(C)c2)ccc1N,inactive,inactive,inactive,–,inactive,inactive,–,–,–,inactive,inactive,inactive,inactive,inactive,–,–,–,–,–
CN(C)C(=O)NC1(c2ccccc2)CCN(CC[C@@]2(c3ccc(F)c(F)c3)CN(C(=O)c3ccccc3)CCO2)CC1,inactive,inactive,inactive,47 µM (active),inactive,–,–,–,–,inactive,–,inactive,inactive,inactive,15.7 µM (active),–,–,–,–
OCC(O)CO,inactive,inactive,inactive,–,inactive,inactive,–,–,–,inactive,inactive,inactive,inactive,inactive,–,–,–,–,–
N[C@@H](Cc1c[nH]c2ccccc12)C(=O)O,inactive,inactive,inactive,–,inactive,inactive,–,–,–,inactive,inactive,inactive,inactive,inactive,–,–,–,–,–
C=CCCCCCCCCCCCC,inactive,inactive,inactive,–,inactive,inactive,–,–,–,inactive,inactive,inactive,inactive,inactive,–,–,–,–,–
C/C=C/c1ccc(OC)cc1,inactive,inactive,inactive,–,inactive,inactive,–,–,–,inactive,inactive,inactive,inactive,inactive,–,–,–,–,–
CCCCCCCCCC[N+](C)(C)[O-],inactive,inactive,inactive,–,inactive,inactive,–,–,–,inactive,inactive,inactive,inactive,inactive,–,–,–,–,–
CS(=O)(=O)c1ccc([C@@H](C[C@H]2CCC(=O)C2)C(=O)Nc2cnccn2)cc1Cl,–,–,inactive,–,–,–,1.48 µM (active),2.29 µM (active),–,–,inactive,–,–,inactive,1.24 µM (active),17.6 µM (active),13.4 µM (active),1.71 µM (active),16.8 µM (active)
CC(=O)O,inactive,inactive,inactive,–,inactive,inactive,–,–,–,inactive,inactive,inactive,inactive,inactive,–,–,–,–,–
CC(C)(C)c1ccccc1,inactive,inactive,inactive,–,inactive,inactive,–,–,–,inactive,inactive,inactive,inactive,inactive,–,–,–,–,–
CC1(C)C(=O)NC(=O)N1CO,inactive,inactive,inactive,–,inactive,inactive,–,–,–,inactive,inactive,inactive,inactive,inactive,–,–,–,–,–
O=Cc1ccccc1C=O,inactive,inactive,inactive,–,inactive,inactive,–,–,–,inactive,inactive,inactive,inactive,inactive,–,–,–,–,–
